{"source": "PubChem BioAssay (Tox21)", "note": "The source made the active and inactive calls. The call rests on the fitted dose curve; in most records, active means well fitted curve in the direction sought with a large enough effect in the repeat runs; inconclusive means weak or mixed curves; inactive means flat fitted curve, though single readings scatter. On the % scale 0 is the no-effect control and ±100 the full control effect."}
{"experiment": "qHTS assay to test for compound auto fluorescence at 590 nm (red) in HepG2 cell free culture (AID 720684)", "details": "cell-free medium autofluorescence, red 540/590 nm; series mostly up to 46 µM; fluorescence, % of Rose Bengal: at the top concentration", "source_text": "U.S. Tox21 Program National Center for Advancing Translational Sciences [NCATS] NIH Chemical Genomics Center [NCGC] U.S. Environmental Protection Agency [EPA] National Institutes of Environmental Health Sciences [NIEHS] National Toxicology Program [NTP] U.S. Food and Drug Administration [FDA] Tox21 Assay Overview: Compound auto fluorescence often interferes with screening of the compound library against various biological targets and signaling pathways. Some of these compounds may have fluorophoric properties. Such properties may interfere with the assay outputs resulting in false positives and/or negatives. To decrease such complications and ensure the compound activities are relevant in terms of biological response, the Tox21 10K compound library was screened for auto fluorescence. From the fluorophores used as reporter signals in our screening assays, the auto fluorescence equivalencies of compounds against three fluorophores have been evaluated: Triamterene, Fluorescein and Rose Bengal sodium for blue, green and red fluorescence, respectively. The fluorescence intensities were measured using Excitation/Emission wavelengths at 405/460nm, 485/535nm and 540/590nm for blue, green and red labels, respectively. This assay includes the red fluorescence data.\nTox21 Assay Protocol Summary: 5 uL of culture medium (MEM containing 10% FBS) per well was dispensed into black wall/clear bottom 1536-well plates using a Multidrop Combi Dispenser (ThermoFisher Scientific, Waltham, MA). After 23 nL compound or DMSO vehicle was transferred into assay plate by a pintool work station (Kalypsys, San Diego, CA), fluorescence intensities in the assay plates were measured by an Envision (PerkinElmer, Shelton, CT) plate reader using three labels for measuring blue, green and red fluorescence at […] 460, 535 and 590nm respectively."}
{"smiles": "Oc1ccc(C2CNCCc3c2cc(O)c(O)c3Cl)cc1", "note": "(stereo not given)", "fluorescence, % of Rose Bengal": "0.519% (inactive)"}
{"smiles": "Nc1cc(=O)[nH]c(N)n1", "fluorescence, % of Rose Bengal": "-0.366% (inactive)"}
{"smiles": "OC(CCN1CCCCC1)(c1ccccc1)C1CC2C=CC1C2", "note": "(stereo not given)", "outcome": "inactive"}
{"smiles": "CC(=O)CC(C)C", "fluorescence, % of Rose Bengal": "-0.0438% [at 91.3 µM] (inactive)"}
{"smiles": "COc1ccc2c(c1)c(CC(=O)OCC(=O)O)c(C)n2C(=O)c1ccc(Cl)cc1", "fluorescence, % of Rose Bengal": "0.25% (inactive)"}
{"smiles": "O=[N+]([O-])c1ccc(F)cc1F", "fluorescence, % of Rose Bengal": "-0.316% [at 91.3 µM] (inactive)"}
{"smiles": "O=S(O)CO", "outcome": "inactive"}
{"smiles": "O=C(O)CCCc1ccccc1", "fluorescence, % of Rose Bengal": "-0.002% (inactive)"}
{"smiles": "FC(F)OC(Cl)C(F)(F)F", "note": "(stereo not given)", "outcome": "inactive"}
{"smiles": "CCC(=O)OC(C)c1ccccc1", "note": "(stereo not given)", "fluorescence, % of Rose Bengal": "-0.144% [at 91.3 µM] (inactive)"}
{"smiles": "C[C@H]1C[C@@H](O)CC(C)(C)C1", "fluorescence, % of Rose Bengal": "0.0212% [at 91.3 µM] (inactive)"}
{"smiles": "Cc1ccc(C#N)cc1", "fluorescence, % of Rose Bengal": "0.119% [at 91.3 µM] (inactive)"}
{"smiles": "CCCCC/C=C\\CCC=O", "fluorescence, % of Rose Bengal": "0.0153% [at 91.3 µM] (inactive)"}
{"smiles": "CCCCCCCCCCCCCCCCC", "fluorescence, % of Rose Bengal": "0.0374% [at 91.3 µM] (inactive)"}
{"smiles": "NS(=O)(=O)c1ccccc1Cl", "fluorescence, % of Rose Bengal": "-0.128% [at 91.3 µM] (inactive)"}
{"smiles": "CCCCCCCCCCCCN(CCCCCCCCCCCC)CCCCCCCCCCCC", "fluorescence, % of Rose Bengal": "0.469% [at 91.3 µM] (inactive)"}
{"smiles": "OCCCC1CCCCC1", "fluorescence, % of Rose Bengal": "0.0783% [at 91.3 µM] (inactive)"}
{"smiles": "NC(=O)c1ccc(N)cc1", "fluorescence, % of Rose Bengal": "0.081% [at 91.3 µM] (inactive)"}
{"smiles": "CCSC(=O)N(CC(C)C)CC(C)C", "fluorescence, % of Rose Bengal": "-0.0222% [at 91.3 µM] (inactive)"}
{"smiles": "c1ccc([C@H]2CN3CCSC3=N2)cc1", "fluorescence, % of Rose Bengal": "0.645% (inactive)"}
{"smiles": "CC(C)OC(=O)c1ccccc1", "fluorescence, % of Rose Bengal": "-0.0568% [at 95.7 µM] (inactive)"}
{"smiles": "CC(C)NCC(O)c1ccc(NS(C)(=O)=O)cc1", "note": "(stereo not given)", "outcome": "inactive"}
{"smiles": "Nc1ccc(S(=O)(=O)Nc2ccnn2-c2ccccc2)cc1", "fluorescence, % of Rose Bengal": "0.0323% [at 18.6 µM] (inactive)"}
{"smiles": "CCO[Si](CCC1CCC2OC2C1)(OCC)OCC", "note": "(stereo not given)", "fluorescence, % of Rose Bengal": "-0.176% [at 91.3 µM] (inactive)"}
{"smiles": "CC(=O)Nc1ccc(S(N)(=O)=O)cc1", "fluorescence, % of Rose Bengal": "-0.115% [at 91.3 µM] (inactive)"}
{"smiles": "O=C(O)Cc1ccc(CCNS(=O)(=O)c2ccc(Cl)cc2)cc1", "fluorescence, % of Rose Bengal": "-0.0498% (inactive)"}
{"smiles": "CCCC(=O)O[C@]1(C(=O)CO)CC[C@H]2[C@@H]3CCC4=CC(=O)CC[C@]4(C)[C@H]3[C@@H](O)C[C@@]21C", "fluorescence, % of Rose Bengal": "-0.328% (inactive)"}
{"smiles": "CC(=O)N(CC(O)CO)c1c(I)c(C(=O)NCCO)c(I)c(C(=O)NCC(O)CO)c1I", "note": "(stereo not given)", "fluorescence, % of Rose Bengal": "-0.205% (inactive)"}
{"smiles": "CCc1ccc(O)c(OC)c1", "fluorescence, % of Rose Bengal": "-0.185% [at 91.3 µM] (inactive)"}
{"smiles": "C=COCC1CCC(CO)CC1", "note": "(stereo not given)", "fluorescence, % of Rose Bengal": "0.0011% [at 91.3 µM] (inactive)"}
{"smiles": "COC(=O)c1c(Cl)c(Cl)c(C(=O)OC)c(Cl)c1Cl", "outcome": "inactive"}
{"smiles": "CC(=O)OCC(=O)[C@@]1(O)CCC2C3CCC4=CC(=O)CC[C@]4(C)C3[C@@H](O)C[C@@]21C", "note": "(stereo not given in full)", "fluorescence, % of Rose Bengal": "0.0056% (inactive)"}
{"smiles": "O=c1cc(CO)occ1O", "outcome": "inactive"}
{"smiles": "c1ccc(CC2=NCCN2)cc1", "fluorescence, % of Rose Bengal": "-0.79% [at 18.6 µM] (inactive)"}
{"smiles": "CCCCCCOC(=O)CCCCC(=O)OCCCCCC", "fluorescence, % of Rose Bengal": "0.0849% [at 91.3 µM] (inactive)"}
{"smiles": "O=C[C@H](O)[C@@H](O)[C@H](O)[C@H](O)CO", "outcome": "inactive"}
{"smiles": "CCCCCCCCCCCCCC=O", "fluorescence, % of Rose Bengal": "0.0058% [at 3.72 µM] (inactive)"}
{"smiles": "O=Cc1cccc([N+](=O)[O-])c1", "fluorescence, % of Rose Bengal": "-0.178% [at 91.3 µM] (inactive)"}
{"smiles": "Cc1ccc(Cl)cc1Cl", "fluorescence, % of Rose Bengal": "-0.413% [at 91.3 µM] (inactive)"}
{"smiles": "O=C(CCCN1CCC(O)(c2cccc(C(F)(F)F)c2)CC1)c1ccc(F)cc1", "fluorescence, % of Rose Bengal": "0.0253% (inactive)"}
